Source: PubChem
Compounds with a hit are over-represented: about 2.4% of the library has one in this group of screens.
Anthrax LT inh = blocks cellular internalization of anthrax lethal toxin | Potency, µM (doses to about 40 µM), for inactives: at the highest dose activity change, negative = inhibition, most hits filed as inhibitors | Cells, anthrax lethal toxin internalization, FRET ratio (460/530) | 0.67% of 70,000 active; further: on the % scale 0 is the no-effect control and ±100 the full control effect; nearly all actives have a fitted effect of over 50% in size
AmpC inh no det = inhibitors of E. coli AmpC beta-lactamase without detergent. P00811. AmpC nitrocefin hydrolysis, absorbance 480 nm, no detergent. Potency, µM (series often up to 28.7 µM), for inactives: at the highest dose activity change, negative = inhibition. 1.8% of 71,000 active. AID 585; further: % of control where 0% means no effect
Target sequence (P00811 whole entry, looked up): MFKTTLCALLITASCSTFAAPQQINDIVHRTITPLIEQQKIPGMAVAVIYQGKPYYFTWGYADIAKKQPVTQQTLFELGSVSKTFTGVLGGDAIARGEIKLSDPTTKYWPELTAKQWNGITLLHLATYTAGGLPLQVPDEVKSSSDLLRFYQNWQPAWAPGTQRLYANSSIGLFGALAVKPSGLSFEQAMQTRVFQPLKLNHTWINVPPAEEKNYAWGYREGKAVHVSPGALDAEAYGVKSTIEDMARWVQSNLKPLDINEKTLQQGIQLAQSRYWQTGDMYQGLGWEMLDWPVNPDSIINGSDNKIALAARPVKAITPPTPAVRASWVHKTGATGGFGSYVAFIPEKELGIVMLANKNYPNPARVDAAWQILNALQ
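Enzyme, pH 7.0 phosphate. Compound titrations were pre-incubated with AmpC for 15 min at room temperature before nitrocefin (stock 800 uM) addition; product formation was recorded at 480 nm every 20 s for 4 min.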
Prx2 Sm inh = Schistosoma mansoni Prx2 inhibition. S. mansoni Prx2 activity coupled to TGR/GSH (TGR is thioredoxin glutathione reductase), NADPH fluorescence loss, qHTS. 0.07% of 65,000 active. Potency, µM. AID 448
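qHTS, coupled TGR/Prx2 format; 15 min compound preincubation at RT; reaction started with H2O2 (2.5 mM aliquot); kinetic NADPH fluorescence decrease, ex 365/em 450 nm.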
AmpC det inh = inhibitors of E. coli AmpC beta-lactamase with detergent | purified AmpC, nitrocefin hydrolysis with detergent | P00811 | Potency, µM (top dose mostly 28.7 µM), for the others: top-dose activity change, negative = inhibition | 0.09% of 71,000 active; active means well fitted curve in the direction sought with a large enough effect; inconclusive means small, poorly fitted or top-dose-only effect; further: on the % scale 0 is the no-effect control and ±100 the full control effect
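E. coli AmpC (5.3 nM) in 20 mM phosphate pH 7.0 with 0.01% Triton X-100, preincubated 15 min RT with compound; nitrocefin (2 uL of 800 uM stock) hydrolysis followed by 480 nm absorbance every 20 s over 4 min.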
An asterisk follows results filed as active; u = inconclusive; x = not tested or not shown; [ ] = remark or other dose. Unless noted, the call rests on the fitted dose curve. Potency means the concentration at half of the fitted maximal effect.

SMILES	Anthrax LT inh	AmpC inh no det	Prx2 Sm inh	AmpC det inh
c1ccc(C(NCCNC(c2ccccc2)c2ccccc2)c2ccccc2)cc1	10µM*	x	x	x
CC(C)OCCCNC(=O)Cn1ncc2c(=O)oc3ccccc3c21	5%	1%	>57	-4%
COC(=O)c1ccc(C(NC(=O)OCc2ccccc2)/C(F)=C/[C@@H](C)C(=O)N(C)Cc2cccnc2)cc1 (stereo partly specified)	7%	121%	x	17%
COC(=O)c1nc2n(n1)C(c1cccc(Cl)c1)C1=C(CCCC1=O)N2 (stereo unspecified)	-4%	4µM*[single pt active]	>57	11%
CCOc1ccc(NC(=O)CSc2nnc(Cn3c(=O)sc4ccccc43)n2C)cc1	-4%	4µM*[single pt active]	>57	25%
CCCn1c(C)c(C(=O)c2ccc3ccccc3c2)c2ccccc21	13µM*	19%	>26	-5%
COc1ccc(C2C(C(C)=O)=C(O)C(=O)N2CCO)c(OC)c1 (stereo unspecified)	-21%	-3%	>57	-3%
OC[C@@H]1O[C@H](O)[C@@H](Cl)[C@H](O)[C@@H]1O	3%	6%	>57	-2%
C[C@@H]1CN(CCCn2c3ccccc3c3ccccc32)C[C@H](C)N1	32µM*	84%	>57	-3%
O=C(Nc1ccccc1)c1ccc2nc(-c3ccco3)c(-c3ccco3)nc2c1	u	-3%	>57	-7%
CCOC(=O)N1CCN(C(=O)c2sc3nc(-c4ccc(F)cc4)cn3c2C)CC1	0%	119%	>57	-4%
CN1CCN(C(=O)c2cc3c(s2)-c2ccccc2S(=O)(=O)C3)CC1	-3%	4µM*[single pt active]	>57	11%
O=c1cc(N2CCCC2)[nH]c(=O)n1-c1ccc(Cl)cc1	-7%	-12%	>57	-3%
COc1ccc(-c2oc3cc(OC)c(OC(C)=O)c(OC)c3c(=O)c2OC)cc1OC(C)=O	u	18%	37*	0%
CC(C)Cc1cc(C(=O)Nc2ccc(F)cc2F)no1	-14%	4µM*[single pt active]	>57	11%
CCCC(=O)c1ccc(N2CCN(C(=O)c3ccccc3Br)CC2)c(F)c1	13µM*	87%	>57	-1%
COCc1cc(C)nc(N2CCOCC2)c1C#N	-21%	4µM*[single pt active]	x	11%
O=c1cnc2cnc(Nc3ccccc3)nc2n1Cc1cccs1	u	9%	>57	0%
CC(C)C1=CC2=CC[C@H]3[C@@](C)(CCC[C@]3(C)C(=O)O)[C@@H]2CC1	u	-8%	>57	-1%
O=C1c2ccccc2C(Nc2ccc3c(c2)OCCO3)N1c1ccccn1 (stereo unspecified)	u	14%	>57	9%
O=C(Nc1cccc(-c2cn3cccnc3n2)c1)c1ccc(Br)o1	-25%	-2%	>57	-4%
CN(N=O)c1ccc(/C=C\c2ccnc3ccccc23)cc1	-9%[8 µM]	-9%[5.75 µM]	>57	-4%[5.75 µM]
Nc1nc2n(n1)C(c1cccc(Br)c1)CC(c1ccc(F)cc1)N2 (stereo unspecified)	6%	42%	>57	12%
Cc1ccc2nc3nc4ccc[nH]c4cc3c2c1	-3%[8 µM]	x	x	x
CC(=O)n1cc(-c2ccncc2)c2ccccc21	15%	3.2µM*[single pt active]	>57	10%
SMILES	Anthrax LT inh	AmpC inh no det	Prx2 Sm inh	AmpC det inh
Cc1ccc(N=Nc2c(O)ccc3cc(S(=O)(=O)O)ccc23)cc1	-14%[8 µM]	-1%[5.75 µM]	>57	-5%[5.75 µM]
CCc1ccccc1S(=O)(=O)Cc1ccc(C(=O)NCc2ccc3c(c2)OCO3)o1	u	4µM*[single pt active]	>57	6%
NCCC[C@@H](CC(=O)N[C@@H]1CCNC[C@H]1C(=O)N[C@H](CC(=O)N[C@@H](CCC(=O)O)CC(=O)O)Cc1ccccc1)NC(=O)C[C@H](Cc1ccccc1)NC(=O)[C@@H]1CNCC[C@H]1N	-8%	138%	>57	-5%
COc1ccc2c(c1)[C@]13CCCC[C@@H]1[C@H](C2)NCC3	23%	1%	>57	-1%
O=C(Nc1cc(Cl)ccc1O)c1cc2n(n1)C(C(F)(F)F)CC(c1ccc3c(c1)OCO3)N2 (stereo unspecified)	u	7.9µM*	>57	-3%
Cc1c(-c2ccc(O)cc2)nn(-c2ccc(O)cc2)c1-c1ccc(OCCN2CCCCC2)cc1	16µM*	-19%	>57	-3%
C/C(=N\O)c1ccc2c3c([nH]c2c1)CCCC3	10µM*	-9%	x	4%
C=CC[C@@H]1C=C[C@@H](O/N=C\C[C@@H]2C=C[C@H](OC(C)=O)[C@H](COC(C)=O)O2)[C@@H](CO)O1	-10%[8 µM]	x	x	x
O=C(CC1(O)C(=O)Nc2cc(Cl)cc(Cl)c21)c1ccccc1O (stereo unspecified)	-5%	13µM*	>57	10µM*
COc1ccc(C(=O)Nc2ccc(Cl)cc2C(=O)NCc2ccco2)cc1OC	7.9µM*	62%	x	6%
Cc1nc2cc(-c3cccc(F)c3)nn2c(C)c1CCC(=O)NC(C)CCc1ccco1 (stereo unspecified)	u	130%	x	13%
CN=C1N[C@H](c2ccccc2)N(c2ccccc2)S1	25µM*	10%	>57	-3%
O=C(CSc1nc(-c2ccc(F)cc2)cs1)NC(=O)NCc1ccco1	-19%	3.2µM*	>57	0%
CCOC(=O)c1c(NC(=O)CSc2nnc(-c3ccccc3)n2CC)sc(C(C)=O)c1C	-10%	60%	x	-2%
O=C=NC1CCCCC1	-3%	-3%	x	14%
COc1ccc(NC(=O)c2nnn(Cc3cccc(F)c3)c2N)c(OC)c1	-4%	2.5µM*[single pt active]	>57	11%
CCN1CCN(CCNC(=O)C2CCCN(Cc3nc(-c4cccc(Cl)c4)oc3C)C2)CC1 (stereo unspecified)	4µM*	82%	>57	12%
CC(=O)C1=C(C)Nc2ncnn2C1c1cccc(OCc2ccccc2)c1 (stereo unspecified)	6%	4µM*[single pt active]	>57	12%
CC(O)Cc1nsc(NC(=O)c2cccs2)n1 (stereo unspecified)	-8%	4µM*[single pt active]	>57	13%
COCC(=O)N1CCC2(CC1)CN(c1ccccn1)C2	-5%	-7%	>57	8%
C=CCN1CCc2cccc3c2[C@@H]1Cc1ccc(O)c(O)c1-3	u	-13%	>57	0%
Cc1cccc2ccccc12	-7%	-1%	x	8%
COc1ccc(NC(=O)Cn2nc(C(F)(F)F)c3c2CCCC3)c(OC)c1	13µM*	52%	>57	-7%
COCCNC(=O)c1cc2c(-c3ccc(Cl)cc3)nn(C)c2s1	-22%	128%	>57	11%
COc1cccc(C2CC(c3ccccc3OC)n3ncnc3N2)c1 (stereo unspecified)	12%	4µM*[single pt active]	>57	16%
CC(=O)Nc1ccc(C2C(C)CCC3C(=O)N4C(CCC(C)[C@@H]4c4ccc(NC(C)=O)cc4)C(=O)N32)cc1 (stereo partly specified)	-8%[8 µM]	x	x	x
CCNc1ncc2nc(C)c(=O)n(Cc3cccc(OC)c3)c2n1	u	22%	>57	1%
O=C(c1ccc(COc2ccc(Cl)cc2)o1)N1CCN(Cc2ccc3c(c2)OCO3)CC1	-22%	91%	x	-6%
